PubChem BioAssay (NCI)
The panel holds about 79,000 compounds, 15% with a hit somewhere; the sample as a whole holds those more often. No stated cut-off is given here; in the data, active means growth inhibition above about 70%; inactive means the rest. Where a SMILES comes first, the peptide text is derived from it.

Legend:
[1] = NCI Yeast Anticancer Drug Screen. Data for the rad50 strain (AID 155);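 further: 0% = growth of vehicle-only cultures of the same strain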; conditions: S. cerevisiae rad50 strain growth inhibition; at 50.0 µM; stronger effect = higher value
Procedure, shortened: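 Cells are treated with compound, grown, and their growth is then scored against vehicle-only cultures of the same repair-deficient yeast strain.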

[2] = NCI Yeast Anticancer Drug Screen. Data for the mec2-1 strain (AID 157); conditions: S. cerevisiae mec2-1 strain, at 50.0 µM, stronger effect = higher value
Procedure, shortened: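 mec2-1 yeast strain, carrying an alteration in DNA damage repair or cell cycle control, was exposed to compounds; growth inhibition was measured relative to vehicle-treated controls.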

[3] = NCI Yeast Anticancer Drug Screen. Data for the sgs1 mgt1 strain (AID 161);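 further: 0% = growth of cultures given vehicle only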; conditions: S. cerevisiae sgs1 mgt1 strain, at 50.0 µM, stronger effect = higher value
Procedure, shortened: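 Yeast cells carrying a defined DNA-repair defect were exposed to test compounds. Growth inhibition was measured relative to vehicle-treated controls.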

[4] = NCI Yeast Anticancer Drug Screen. Data for the cln2 rad14 strain (AID 165);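 further: 0% = growth equal to vehicle treated cultures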; conditions: S. cerevisiae cln2 rad14 strain, at 50.0 µM, stronger effect = higher value
Procedure, shortened: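 Yeast carrying cln2 and rad14 alterations (cell cycle control and DNA damage repair) were exposed to compounds. Growth inhibition was measured against vehicle-treated controls.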

[5] = NCI Yeast Anticancer Drug Screen. Data for the bub3 strain (AID 167); conditions: S. cerevisiae bub3 mutant strain, at 50.0 µM, stronger effect = higher value
Procedure, shortened: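 Part of a panel of yeast mutants defective in DNA damage repair or cell cycle regulation. Each strain is grown with compound, and inhibition is calculated relative to solvent-treated cultures.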

[6] = NCI Yeast Anticancer Drug Screen. Data for the mlh1 rad18 strain (AID 175); conditions: S. cerevisiae mlh1 rad18 strain growth inhibition; at 50.0 µM; stronger effect = higher value
Procedure, shortened: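 Growth inhibition of the yeast strain was measured after compound exposure and expressed relative to vehicle-treated controls. The strain carries defined defects in DNA damage repair.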

Measured: growth inhibition

CCN(CC)Cc1cc(Nc2nc(/C=C/c3ccccc3)nc3ccccc23)ccc1O
inactive: [1] 4.05% | [2] -37.5% | [3] -3.25% | [4] 13.9% | [5] -6.7%

O=C(OCC1OC(OC(=O)c2ccccc2)C(O)C1OC(=O)c1ccccc1)c1ccccc1 (configuration not stated)
inactive: [1] 45.2% | [2] 15.7% | [3] 19.3% | [4] 38.2% | [5] 35.7%

CC1CCOCCCOC(=O)CCOCCC(=O)OCCCOCCCOC(=O)CCOCCC(=O)O1 (configuration not stated)
inactive: [1] 0.7% | [2] 2.4% | [3] 5% | [4] 15.9% | [5] -5.95%

Cc1cc2nc(Oc3ccccc3)nc(=O)n2o1
inactive: [1] 2.3% | [2] 0.4% | [3] 6.7% | [4] -2.05% | [5] 11.8%

COC1=CC(=O)C=C(OC)C1=O
inactive: [1] -2.55% | [2] -12.8% | [3] -28.6% | [4] 6.25% | [5] -25.4%

CC(=O)Nc1nc(C)c(S(=O)(=O)Cl)s1
inactive: [1] 27.5% | [2] 10.4% | [3] 33% | [4] 23.2% | [5] 14.8%

N#C[C@H](c1nc2ccccc2[nH]1)c1nc2ccccc2nc1Cl
inactive: [1] 5.5% | [2] 2.5% | [3] 21.9% | [4] 12.8% | [5] 15.3%

CCC(C)(C)c1ccc([N+](=O)[O-])cc1
inactive: [1] 18.3% | [2] 8.8% | [3] 27.4% | [4] 15.7% | [5] -0.65%

O=C(O)CCc1ccsc1
inactive: [1] -17.6% | [2] 4.55% | [3] -21.9% | [4] -28.4% | [5] -10.5%

CC(C)CC(NC(=O)C(Cc1ccccc1)NC(=O)CNC(=O)CN)C(=O)O (configuration not stated) (H-GGFL-OH; configuration not given here)
inactive: [1] -1.55% | [2] -4.05% | [3] -11.4% | [4] -5.05% | [5] -1.9%

O=C(NC(Cc1ccccc1)P(=O)(O)c1ccccc1)OCc1ccccc1 (configuration not stated)
inactive: [1] -8.45% | [2] -30.5% | [3] -30.2% | [4] 15.7% | [5] 2.3%

CCOC(=O)C(NC(=O)Cc1ccccc1)C1NC(C(=O)O)CS1 (configuration not stated)
inactive: [1] 19.9% | [2] 1.8% | [3] 3.2% | [4] -14.8% | [5] -1.05%

CCOc1ccc(C(=O)C=O)cc1
inactive: [1] 11.6% | [2] -5.65% | [3] 11.4% | [4] -0.7% | [5] 9.55%

O=C(c1ccccc1)c1ccc2ccc(F)cc2c1C(=O)O
inactive: [1] -4% | [2] 17.9% | [3] 2.05% | [4] -17.9% | [5] 16.6%

COc1ccc(C2NCCCC2c2ccccc2)cc1 (configuration not stated)
inactive: [1] -46.3% | [2] -29.4% | [3] -2.65% | [4] 14.8% | [5] -40.2%

COc1ccc(C)cc1S(=O)(=O)c1c(Cl)cccc1[N+](=O)[O-]
inactive: [1] -5.95% | [2] -15.4% | [3] 2.25% | [4] -20.5% | [5] -1.3%

Nc1ncnc2c1ncn2C1OC(C(=O)OCCO)C(O)C1O (configuration not stated)
inactive: [1] -16.6% | [2] -19.8% | [3] -12.6% | [4] -12.2% | [5] -11.2%

NC=O
inactive: [1] -9.45% | [2] 11.2% | [3] 7.1% | [4] -1.4% | [5] -0.15%

COC(=O)CCCCCCCCCCC1C=CCC1 (configuration not stated)
inactive: [1] -3.5% | [2] -23% | [3] 11.4% | [4] 9.8% | [5] -3.45%

CC(=O)c1c(-c2ccccc2)noc1C
inactive: [1] 7.35% | [2] -7.35% | [3] -7.55% | [4] -37.4% | [5] -12.8%

CC(=O)Oc1ccc2c(c1)C(=O)CCCCCC(=O)O2
inactive: [1] 19.2% | [2] 4.2% | [3] 6.85% | [4] -0.25% | [5] -2.4%

CCCCn1[nH]c(=O)ccc1=O
inactive: [1] 16.9% | [2] 7.6% | [3] 1.9% | [4] 11.4% | [5] -8.45%

O=C(O)CC(/C=C\C(=O)C(=O)O)=C\O
inactive: [1] -6.6% | [2] -6.4% | [3] -11.6% | [4] 3.6% | [5] 4.15%

Cc1ccccc1-c1nc2c([nH]1)c(=O)n(C)c(=O)n2C
inactive: [1] 32.8% | [2] -2.2% | [3] -10.2% | [4] -32.3% | [5] 0.25%

COC(=O)CCC1=C(C)C2=NC1=CC1=NC(=CC3=NC(=Cc4[nH]c(/c(=C\O)c4C)=C2)C(C=O)=C3C)C(C)=C1CCC(=O)OC
inactive: [1] 28.1% | [2] 16.5% | [3] 32.2% | [4] 26.9% | [5] 9.15%

C/C=C(\C)C(=O)N/N=C\C=C\c1ccccc1
inactive: [1] -12.2% | [2] -10.8% | [3] 0.95% | [4] -44.8% | [5] -16.1%

CC1C(O)C(c2ccccc2)(c2ccccc2)C(C)CN1C (configuration not stated)
inactive: [1] -5.65% | [2] -4.95% | [3] 4.15% | [4] 4.65% | [5] -2.6%

COc1cc(-c2cc(CCC(=O)Nc3ccccc3[N+](=O)[O-])n(-c3ccc([N+](=O)[O-])cc3[N+](=O)[O-])n2)ccc1O
inactive: [1] -5.2% | [2] -5.5% | [3] -42.7% | [4] 31.8% | [5] -4.65%

OC1CCC(C#CC#CC2CCC(O)CC2)CC1 (configuration not stated)
inactive: [1] 2.05% | [2] -34.2% | [3] 3.05% | [4] 2.25% | [5] -23.7%

Cc1cnc2nc(C)c(C)nc2n1
inactive: [1] 12.3% | [2] 1.55% | [3] 2.35% | [4] -0.95% | [5] -0.85%

CCN(CC)CCCC#CCN1CCOCC1
inactive: [1] -39.5% | [2] -48.5% | [3] -21.4% | [4] -16.9% | [5] -44.7%

NNc1nnc(NN)c2ccccc12
inactive: [1] 1.75% | [2] -2.05% | [3] 0.8% | [4] 3.65% | [5] 4.45%

C#CCCOC1(OC)N=NC(C)(C)O1 (configuration not stated)
inactive: [1] 1.05% | [2] 0.9% | [3] -6.95% | [4] 12.3% | [5] -2.65%

CC(C)(C)c1ccnc(C(O)(C(F)(F)F)C(F)(F)F)c1
inactive: [1] -3.4% | [2] -12.2% | [3] -12.2% | [4] -43.8% | [5] -7.75%

CC1(C)C=Cc2c(cc(O)c3c(=O)c4cc(Cl)ccc4[nH]c23)O1
inactive: [1] -14.2% | [2] -42.4% | [3] -14.8% | [4] -18.1% | [5] -15%

CCCCCn1c(=O)c2cc3c(=O)n(CCCCC)c(=O)c3cc2c1=O
inactive: [1] 14.2% | [2] 7.3% | [3] 16.2% | [4] -52.6% | [5] 10%

NC(Cc1ccc(O)cc1)C(=O)NCCS(=O)(=O)O (configuration not stated)
inactive: [1] 1.5% | [2] 9.85% | [3] 26.7% | [4] 11.2% | [5] 18.6%

O=S(=O)(O)c1cc[n+]([O-])cc1
inactive: [1] 1.6% | [2] 12.7% | [3] -2.8% | [4] 32.5% | [5] 11.8%

COc1ccc2ccccc2c1C1NC(=O)c2ccccc2N1 (configuration not stated)
inactive: [1] 13.1% | [2] -17.8% | [3] 5.75% | [4] 8.9% | [5] 12.5%

CC(C)Cn1cnc2c(Cl)nc3ccccc3c21
inactive: [1] -38.5% | [2] 20.4% | [3] 23.4% | [4] 0.25% | [5] 33.5% | [6] -11.8%

CCC(CC)C(=O)NC(=O)NC(N)=O
inactive: [1] 2.7% | [2] 1.4% | [3] 3.35% | [4] -4.7% | [5] 6.55% | [6] -3.55%

CCOC(=O)C(CC(c1ccc2c(c1)OCO2)C(C(=O)N(C(C)C)C(C)C)[N+](=O)[O-])C(=O)OCC (configuration not stated)
inactive: [1] 54.9% | [2] 21.4% | [3] 60.5% | [4] 16.2% | [5] 11.8% | [6] 26.4%

COc1ccc(COC(=O)Nc2ccccc2Cl)cc1
inactive: [1] 5.85% | [2] -9.45% | [3] -4.9% | [4] -6.9% | [5] 17% | [6] -6.35%

CON[N+]([O-])=NC(C)C
inactive: [1] 27.6% | [2] 6.3% | [3] 21.6% | [4] 11.5% | [5] 17% | [6] 21.8%

CC(=O)Nc1ccc(-c2nnc(SCC(=O)Nc3ccccc3)o2)cc1
inactive: [1] 2.3% | [2] 6.8% | [3] -4.95% | [4] -1.8% | [5] -14.6% | [6] -8.55%

CC(=O)OCCC1CC2c3[nH]c4ccccc4c3CCN2C1=O (configuration not stated)
inactive: [1] -3.85% | [2] -7% | [3] 15.9% | [4] 0.85% | [5] 10.7% | [6] -22.1%
